Reference: PubChem BioAssay AID2326 (National Center for Advancing Translational Sciences (NCATS), 2010)
Screen size: about 270,000 compounds; about 1,100 (0.41%) were called active. Entries that show only a call come without a potency. Another 3% or so got no clear call; they are omitted. Calls follow the shape of the full dose curve. The sample as a whole holds a higher share of actives than the screen did.

assay: qHTS Assay for Inhibitors of Influenza NS1 Protein Function; conditions: series mostly up to 46.1 µM; also: actives are rising curves; nearly all actives have a fitted effect of over 50% in size
Excerpt: NIH Chemical Genomics Center [NCGC]
NIH Molecular Libraries Probe Centers Network [MLPCN]
Assay Submitter (PI): Daniel Engel
Influenza is a world-wide public health problem and emerging forms of the virus have the potential to cause a pandemic of equal or greater magnitude to the outbreaks recorded in 1918, 1957 or 1968. Vaccine development is proceeding and there also exist two classes of anti-influenza compounds. However these therapeutic modalities are neither fully effective nor widely enough available to fulfill global needs. In addition their potential usefulness against newly emergent strains is not known. Efforts are needed to develop novel agents against influenza virus, including broad-spectrum agents. Identification of small molecules that inhibit NS1 function either directly or by interfering with specific cellular pathways may be a key to increasing our defense against the virus.
We have miniaturized and optimized a cell based assay in which NS1 from influenza A is expressed in the budding yeast S. cerevisiae. NS1 is a multi-functional protein that counters the host innate immune response and facilitates viral versus cellular gene expression. Expression of NS1 causes a pronounced slow growth phenotype in yeast due to its intrinsic molecular activities. Small molecules that suppress the slow growth phenotype can be identified by a straightforward growth recovery assay using optical density (OD) as the measurement. The same yeast strain not expressing NS1 was used as positive control in the yeast growth recovery assay.
The yeast S. cerevisiae control and NS1 expressing cells were kindly supplied by laboratory of Dr. Daniel Engel, University of Virginia. Yeast starter cultures were stored in single use aliquots at -80C.
1. Yeast culture medium per liter: 1.2 g Yeast Nitrogen Base (w/out amino acids and Ammonium Sulphate), 5.0g Ammonium Sulphate, 0.77g -URA DO (drop-out) Supplement, adjust pH to 6.0. Adjust to 2% glucose prior to inoculating with yeast.
2. Yeast assay medium: 1.2 g Yeast Nitrogen Base (w/out amino acids and Ammonium Sulphate), 5.0g Ammonium Sulphate, 0.77g -URA DO (drop-out) Supplement, adjust pH to 6.0. Adjust to 2% D-galactose prior to inoculating with yeast.
1. Inoculate 100 mls of yeast culture medium with 1 ml of frozen yeast aliquote. Incubate overnight at 30C, 250RPM.
2. Harvest overnight culture at 4000 RPM and wash pellet with 15 mls H2O 3x.
3. Re-suspend washed pellet in 10 mls of yeast assay medium.
4. Prepare a 1:100 dilution of re-suspended culture in yeast assay medium.
5. Dispense 3.5 ul per well of reagents in step 4 in columns 2-48 in a black clear bottom 1536 well plate.
6. Dispense 3.5 ul per well of yeast assay medium in column 1 only.
7. Transfer 23 nl of compound per well.
8. Dispense 3.5 ul per well of yeast assay medium in columns 1-48.
9. Read plate using Viewlux protocol for optical density 600 (OD600) using excitation filter 600nm.
Potency is read from the fitted curve at half-maximal effect.

| SMILES | Potency |
| --- | --- |
| Cc1cccc(C(=O)NC(=S)N(C)C2CCCCC2)c1 | inactive |
| Cc1ccc(-c2csc(-c3c[nH]c4ccccc34)n2)cc1 | inactive |
| Cc1ccc(NS(=O)(=O)c2ccc3c(c2)n(C)c(=O)c(=O)n3C)c(C)c1 | inactive |
| O=C(CSc1nc2ccccc2c(=O)[nH]1)Nc1nc(-c2ccc(Br)cc2)cs1 | inactive |
| O=C(N/N=C/c1cccc(OCc2ccccc2)c1)c1ccc(Br)o1 | inactive |
| C[C@@]12C(=O)N(c3cccc(Br)c3)C(=O)N1[C@H](c1ccc(Cl)cc1)[C@@H]1C(=O)N(C3CCCCC3)C(=O)[C@@H]12 | inactive |
| Cc1ccc(NS(=O)(=O)c2ccc(-c3coc(C)n3)cc2)c(C)c1 | inactive |
| O=C(CC1N=C2c3ccccc3N=C(SCc3ccccc3Cl)N2C1=O)NCc1ccco1 (stereo not given) | inactive |
| O=c1cc(O)nc(SCc2ccccc2Cl)[nH]1 | 5.01 µM (active) |
| CC(=O)c1cccc(OCc2cc(C(=O)NC(C)Cc3cccnc3)no2)c1 (stereo not given) | inactive |
| Oc1ccccc1-c1cc(-c2ccc(Cl)cc2)n[nH]1 | inactive |
| CCS(=O)(=O)Nc1ccc(C(=O)NCCSc2ccccc2)cc1 | inactive |
| O=C(CSc1nnnn1C1CCCC1)N1CCCCC1 | inactive |
| COc1cccc(OC)c1C(=O)Nc1nnc(C(C)C)s1 | 3.98 µM (active) |
| Cc1cc(C)c(S(=O)(=O)Nc2c(C)n(C)n(-c3ccccc3)c2=O)cc1[N+](=O)[O-] | inactive |
| Cc1nonc1C1CCCN1C(=O)c1cc(COc2cccc(C(F)(F)F)c2)on1 (stereo not given) | inactive |
| CCCOC1CCCN(C(=O)c2cc(COc3cncc(Cl)c3)on2)C1 (stereo not given) | inactive |
| CN(C)c1ccc(/C=C/C(=O)c2ccc(C(C)(C)C)cc2)cc1[N+](=O)[O-] | 12.6 µM (active) |
| COc1ccc(/C=C2\SC(=O)N(CCC(=O)NCCCn3ccnc3)C2=O)cc1 | inactive |
| O=C1c2cccc(OCC(=O)N3N=C(c4cccs4)CC3c3ccc(F)cc3)c2CCN1Cc1ccccc1 (stereo not given) | 5.01 µM (active) |
| CC(CN1CCOCC1)OC(=O)c1ccc(C(C)(C)C)cc1 (stereo not given) | inactive |
| Clc1cccc(N=C2NN=C(c3ccc4c(c3)OCCO4)CS2)c1 | inactive |
| Cc1cc(C)c(SCCc2ccncc2)c(C)c1 | inactive |
| COc1ccc(CNC(=O)[C@H](Cc2c[nH]c3ccccc23)NC(C)=O)cc1OC | inactive |
| COc1ccc(/C=C2\SC(=O)N(CCC(=O)NC3CCS(=O)(=O)C3)C2=O)cc1 (stereo not given) | inactive |
| CCCn1c(=N)n(CC(=O)c2ccc(Cl)c(Cl)c2)c2ccccc21 | inactive |
| Cc1ccccc1C(=O)N1CCC(C(=O)Oc2ccc(C#N)cc2)CC1 | inactive |

| SMILES | Potency |
| --- | --- |
| CCOc1cc(CO)ccc1OCC(=O)N1CCCCC1 | inactive |
| Cc1nonc1NC(=O)c1oc2ccccc2c1C | inactive |
| Cc1ccc(S(=O)(=O)Nc2ccccc2CNc2c(C)n(C)n(-c3ccccc3)c2=O)cc1 | inactive |
| COc1ccc(CNC(=O)C(c2ccc(O)cc2)N(Cc2ccco2)C(=O)c2snc(C(N)=O)c2N)cc1 (stereo not given) | inactive |
| O=C(Nc1ccc(N2CCN(C(=O)c3ccccc3)CC2)c(Cl)c1)c1cccnc1 | inactive |
| Cc1cccc(-n2ncc(Cl)c(Cl)c2=O)c1 | inactive |
| COCn1c(COc2ccccc2)nc2ccccc21 | inactive |
| CCC(=O)Nc1ccc(-c2ccc(N3CCCCC3)nn2)cc1 | inactive |
| COc1cccc(CN(C)CC(O)COC(c2ccccc2)c2ccccc2C)c1 (stereo not given) | inactive |
| O=C(CNC(=O)c1ccc(F)cc1)c1ccccc1 | inactive |
| CSCc1nnc(NC(=O)c2ccc(S(=O)(=O)N3CCCCC3C)cc2)o1 (stereo not given) | inactive |
| CCc1ccc(S(=O)(=O)Nc2cc3c(cc2N2CCCCC2)n(C)c(=O)c(=O)n3C)cc1 | 2.82 µM (active) |
| CCC1CCCCN1CCCNC(=O)Cn1nc(-c2ccccc2)ccc1=O (stereo not given) | inactive |
| COC(=O)[C@H](C)[C@H]1C[C@]1(C)[C@H](NC(=O)OCc1ccccc1)c1ccccc1 | inactive |
| COc1ccc(CNC(=O)CCC(=O)Nc2nnc(C(C)C)s2)cc1 | inactive |
| COc1ccc(C(=O)/C=C/c2cccnc2)c(OC)c1 | inactive |
| NC(=O)CSC1=Nc2ccccc2C2=NC(CCC(=O)NCc3ccc(F)cc3)C(=O)N12 (stereo not given) | inactive |
| O=C(O)CC(c1ccccc1)n1cnnn1 (stereo not given) | inactive |
| COc1ccc(-c2nc(CS(=O)CC(=O)NCc3ccccc3)c(C)o2)cc1OC (stereo not given) | inactive |
| CN(C)S(=O)(=O)N1CCC(Oc2cccc(C(=O)NCCCC3CCCC3)c2)CC1 | inactive |
| COc1ccc(CNS(=O)(=O)c2ccc(NC(=O)N3CCCCC3)cc2)cc1 | inactive |
| C1=C(N2CCOCC2)/C(=C/c2nc3ccccc3[nH]2)CC1 | 3.98 µM (active) |
| O=C1/C(=C/c2ccc(F)cc2)SC(=S)N1CCCC(=O)N1CCCCC1CCO (stereo not given) | inactive |
| COCCCNc1nc2c(-c3cccc(C)c3)nnn2c2ccc(Cl)cc12 | inactive |
| Cc1ccc(-n2c(SCC(=O)N3CCC(C(=O)O)CC3)nc3ccccc3c2=O)cc1C | inactive |
| O=C(Cc1cc(=O)[nH][nH]1)N/N=C/c1ccccc1[N+](=O)[O-] | 8.91 µM (active) |
| CCc1ccc(OCC2c3cc(OC)c(OC)cc3CCN2C(C)=O)cc1 (stereo not given) | inactive |

| SMILES | Potency |
| --- | --- |
| COCCCn1c2nc3ccccc3nc2c2c(=O)n(Cc3ccc(Cl)cc3)c(C)nc21 | inactive |
| Cc1cc2cc(CNC(=O)c3ccc(S(=O)(=O)N4CCOCC4)cc3)ccc2[nH]1 | inactive |
| CCc1cccc(CC)c1NC(=S)NCc1ccc2[nH]c(C)cc2c1 | inactive |
| Cc1cccc([C@@H]2[C@@H]3C(=O)N(Cc4ccccc4)C(=O)[C@@H]3[C@]3(C)C(=O)N(c4ccc(Br)cc4)C(=O)N23)c1 | 11.2 µM (active) |
| CN(CC(=O)Nc1ccc(F)cc1)C(=O)c1ccc(-c2ccc(Cl)cc2)o1 | inactive |
| Cc1ccc(CSc2nsc(C)c2C#N)cc1 | inactive |
| Cc1ccc(NC(=S)NCCc2ccc(Cl)cc2)c(C)c1 | inactive |
| O=C(CSc1ccc(-c2ccccn2)nn1)Nc1ccccc1 | inactive |
| CC(C)(C)c1ccc(SCCc2ccncc2)cc1 | inactive |
| COC(=O)CN1C(=O)C(C)(C)Oc2ccc(C(=O)Nc3cccc(OC)c3)cc21 | inactive |
| C[C@@H](C(=O)Nc1ccc2ccccc2c1)[C@@H]1C[C@@]1(C)[C@@H](NC(=O)c1cccnc1)c1ccccc1 | 12.6 µM (active) |
| COc1cnc(-c2ccccn2)nc1Oc1ccc(C(C)(C)C)cc1 | inactive |
| COc1ccc(C=C(C#N)C#N)c(CSc2ccccn2)c1 | inactive |
| COc1ccc(-n2c(C)cc(C(=O)CSc3nnc(-c4cccs4)o3)c2C)cc1 | 11.2 µM (active) |
| CCc1ccc(S(=O)(=O)N/N=C\c2ccc([N+](=O)[O-])o2)cc1 | inactive |
| COc1ccc(CCc2nc(-c3cccs3)no2)cc1 | inactive |
| COc1ccc2[nH]c(C(=O)N/N=C/c3cc(OC)c(OC)c(OC)c3)cc2c1 | inactive |
| O=[N+]([O-])c1ccc(O)c(/C=N/Nc2ccccc2[N+](=O)[O-])c1 | inactive |
| COC(=O)C1=C(C)NC(=O)NC1/C=C/c1ccccc1 (stereo not given) | inactive |
| O=C(N/N=C\c1cc2c(cc1Cl)OCO2)c1ccc(Br)s1 | inactive |
| Cc1ccccc1C(OCC(O)CN1CCCCC1CCO)c1ccccc1 (stereo not given) | 4.47 µM (active) |
| CCc1ccc(-c2nc(SCC(=O)NC3CCCC3)n[nH]2)cc1 | inactive |
| Cc1nnc(NC(=O)Cn2c(=O)sc3ccccc32)s1 | inactive |
| COCc1nc2ccccc2n1Cc1ccccc1Br | 2.82 µM (active) |
| O=C(/C=C/c1ccco1)NC(=S)N1CCCCC1 | inactive |
| Cn1c(Cc2cccs2)nnc1SCC(=O)Nc1ccccc1 | inactive |
| COc1ccc(CN(C)C(=O)Cc2c[nH]c3ccccc23)c(OC)c1OC | inactive |

| SMILES | Potency |
| --- | --- |
| O=C(Nc1nnc(C2=COCCO2)o1)c1ccc([N+](=O)[O-])s1 | inactive |
| COc1ccc(NC(=O)CN2CCN(S(=O)(=O)c3ccc(F)cc3)CC2)cc1Cl | inactive |
| O=C(/C=C/c1ccc(Cl)c([N+](=O)[O-])c1)c1ccc(O)cc1 | inactive |
| Cc1ccc(CNC(=O)C(=O)c2cn(CC(=O)N3CCCC3)c3ccccc23)cc1 | inactive |
| O=C(CSC1=Nc2ccccc2C2=NC(CC(=O)NCc3ccco3)C(=O)N12)NCc1ccco1 (stereo not given) | 7.94 µM (active) |
| O=C(NCCCN1CCOCC1)c1ccc2c(c1)N(Cc1cccc(F)c1)C(=O)c1ccccc1S2 | inactive |
| Cc1nc2c(c(=O)n1Cc1ccco1)c1nc3ccccc3nc1n2Cc1ccccc1 | inactive |
| O=c1c2cc(Br)ccc2nc(-c2cccc(Cl)c2)n1O | inactive |
| O=C(NC(=S)N1CCCCC1c1cccnc1)c1ccccc1 (stereo not given) | inactive |
| CSc1nnc(NC(=O)c2nc(S(=O)(=O)Cc3ccc(C)cc3)ncc2Cl)s1 | inactive |
| COc1ccc(Nc2nc(Cl)nc(NCc3ccco3)n2)cc1 | inactive |
| CC(C)OCC(O)CN1CCN(C(c2ccccc2)c2ccccc2)CC1 (stereo not given) | inactive |
| COc1ccc(Oc2cn[nH]c2-c2ccc(OC)cc2O)cc1 | inactive |
| CCCCNC(=O)CCn1nc(-c2ccc(Cl)cc2)ccc1=O | inactive |
| COc1cccc(-c2nc(CS(=O)CC(=O)NCc3ccc(F)cc3)c(C)o2)c1 (stereo not given) | inactive |
| CC1(C(=O)NNC(=S)NCC2CCCO2)CC1(Cl)Cl (stereo not given) | inactive |
| CCOc1ccc(Nc2nc(Cl)nc(N3CCN(c4ccc(OC)cc4)CC3)n2)cc1 | 10 µM (active) |
| Cc1cccc(-n2c(SCC(=O)Nc3cccc(S(=O)(=O)NC4=NCCCCC4)c3)nc3ccccc3c2=O)c1C | 22.4 µM (active) |
| COC(=O)c1c(NC(=O)c2cccs2)sc2c1CCCC2 | 2.24 µM (active) |
| CC(C)(COC(=O)Nc1ccccc1)COC(=O)Nc1ccccc1 | inactive |
| Cc1cc(=O)[nH]c(SCc2cc(Cl)ccc2OC(F)F)n1 | 3.16 µM (active) |
| CCCCNC(=O)N(O)C1N(/N=C/c2ccccc2O)C(=S)SC1(C)C (stereo not given) | inactive |
| CCOC(=O)CC1COCCN1C(=O)c1cc(COc2ccc(F)c(F)c2)on1 (stereo not given) | inactive |
| O=C(CCS(=O)(=O)c1ccccc1)Nc1nc2c(s1)CCCC2 | inactive |
